Test results: PubChem BioAssay (NCI)
This is part of a sample that, as a whole, favours compounds with a hit. Of some 79,000 tested, about 15% had one in any assay. Cut-off read from the data, not from the text of the source: active = growth inhibition above about 70%; inactive = the rest.

Assays:
[1] = NCI Yeast Anticancer Drug Screen. Data for the rad50 strain (AID 155);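 note: 0% = growth of vehicle-only cultures of the same strain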; conditions: S. cerevisiae rad50 strain growth inhibition; at 50.0 µM; hits give high values
In short: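 Yeast carrying a defined DNA repair defect were exposed to test compounds, and growth was compared with vehicle-treated controls to give percent inhibition.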

[2] = NCI Yeast Anticancer Drug Screen. Data for the mec2-1 strain (AID 157); conditions: S. cerevisiae mec2-1 strain, at 50.0 µM, hits give high values
In short: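 Growth inhibition is read against vehicle-treated controls after compound exposure of the mec2-1 yeast strain, which is defective in DNA damage repair or cell cycle control.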

[3] = NCI Yeast Anticancer Drug Screen. Data for the sgs1 mgt1 strain (AID 161);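 note: 0% = growth of cultures given vehicle only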; conditions: S. cerevisiae sgs1 mgt1 strain, at 50.0 µM, hits give high values
In short: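 Compounds are added to genetically altered yeast, and growth is compared with cultures given vehicle alone to give percent inhibition.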

[4] = NCI Yeast Anticancer Drug Screen. Data for the cln2 rad14 strain (AID 165);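 note: 0% = growth equal to vehicle treated cultures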; conditions: S. cerevisiae cln2 rad14 strain, at 50.0 µM, hits give high values
In short: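 Growth inhibition, relative to vehicle-treated controls, is the read-out. The test organism is a yeast strain with defined genetic alterations, cln2 rad14.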

[5] = NCI Yeast Anticancer Drug Screen. Data for the bub3 strain (AID 167); conditions: S. cerevisiae bub3 mutant strain, at 50.0 µM, hits give high values
In short: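 Compounds were applied to a genetically altered yeast strain carrying a cell-cycle control defect. Growth inhibition was scored against vehicle-treated controls.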

[6] = NCI Yeast Anticancer Drug Screen. Data for the mlh1 rad18 strain (AID 175); conditions: S. cerevisiae mlh1 rad18 strain growth inhibition; at 50.0 µM; hits give high values
In short: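 Cells of a genetically altered yeast strain, deficient in DNA damage repair, were treated with compound. Their growth was then compared with that of vehicle-treated cultures to give inhibition.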

Measured: growth inhibition

COc1cc([N+](=O)[O-])c(S(=O)(=O)O)cc1-n1nc(-c2ccccc2)n[n+]1-c1cc(S(=O)(=O)[O-])c([N+](=O)[O-])cc1OC
inactive: [1] -5.65% | [2] 4.15% | [3] -13.3% | [4] -22.7% | [5] -20.4% | [6] 16.2%

N#CCOS(=O)(=O)O
inactive: [1] -0.6% | [2] 0.45% | [3] -1.4% | [4] -6.7% | [5] -3.25% | [6] -1%

CCc1cccc(CC)c1NC(=O)Nc1cc(Cl)ccc1C
inactive: [1] 1.8% | [2] 6.45% | [3] 5.4% | [4] -8.45% | [5] 30.1% | [6] 7.9%

CCCCCCCCCCCCC(N)C(=O)O (centres undefined)
inactive: [1] 3.55% | [2] -9.15% | [3] 28% | [4] -15.8% | [5] 6.7% | [6] -1.3%

O=c1cc(-c2ccccc2)nc(Sc2ccc([N+](=O)[O-])cc2[N+](=O)[O-])[nH]1
inactive: [1] 1.1% | [2] 0.2% | [3] -11.4% | [4] 2.7% | [5] 2.65% | [6] 8.25%

CN(C)CCN(C)CCN(C)CCN(C)C
inactive: [1] -10.4% | [2] -25.8% | [3] 11.8% | [4] -6.75% | [5] 5.9% | [6] -6.7%

CCCCC/C=C/C(CC)(C(=O)OCC)C(=O)OCC
inactive: [1] -5.95% | [2] 20.9% | [3] 13.6% | [4] -60% | [5] 40.9% | [6] 6.1%

Clc1ccc(/C=N/c2ccccn2)cc1
inactive: [1] -37.2% | [2] -51.4% | [3] -22.8% | [4] 19.9% | [5] -54.1% | [6] -31.1%

O=C(NC1c2ccccc2CCc2ccccc21)C(F)(F)F
inactive: [1] 27.7% | [2] -7.75% | [3] 14.5% | [4] 3.05% | [5] 15.3% | [6] 22.6%

c1ccc(CN2CCC(=NN3CCCCC3)CC2)cc1
inactive: [1] 19.9% | [2] -9.5% | [3] 23.2% | [4] 15.2% | [5] 17.9% | [6] -8.55%

Cc1cc2nc(-c3ccccn3)c(-c3ccccn3)nc2cc1C
inactive: [1] 2.05% | [2] -18.9% | [3] 6.9% | [4] 20.1% | [5] -7.75% | [6] 21.4%

O=C(/C=C/c1ccc(O)c(O)c1)OC1CC(O)(C(=O)O)CC(O)C1O (centres undefined)
inactive: [1] 4.75% | [2] 5.9% | [3] 7.85% | [4] 11.4% | [5] -2.75% | [6] 17.7%

O=C(O)C(O)C(O)C(O)C(O)C(=O)O.[NH-]C1CCCCC1[NH-].[Pt+2] (centres undefined)
inactive: [1] 8.15% | [2] -3.25% | [3] -1.55% | [4] 12.9% | [5] 8.25% | [6] 6.75%

CC(=O)NCC(C)(C)C
inactive: [1] 2.15% | [2] 10.8% | [3] -12.7% | [4] -16.2% | [5] -32% | [6] -12.8%

COc1ccc2nccc(SCC(=O)O)c2c1
inactive: [1] -5.25% | [2] 8.25% | [3] -29.6% | [4] 18.9% | [5] 37% | [6] 1.85%

O=C1OCCC1=P(c1ccccc1)(c1ccccc1)c1ccccc1
inactive: [1] -5.6% | [2] -30.9% | [3] 6.9% | [4] 9.45% | [5] -7.4% | [6] -4.85%

CCC(CCC(C)C1CCC2C3CC=C4CC(OC(=O)Nc5ccccc5)CCC4(C)C3CCC12C)C(C)C (centres undefined)
inactive: [1] -23.4% | [2] -28.1% | [3] -15.9% | [4] -38.5% | [5] -1.5% | [6] -26.4%

COc1c(CCl)cc(-c2sc3ccccc3c(=O)c2CCl)cc1CCl
inactive: [1] -7.25% | [2] -7.3% | [3] 1.1% | [4] 2.85% | [5] -1.8% | [6] 1.85%

Cc1ccc(CCOS(=O)(=O)c2ccc(C)cc2)cc1
inactive: [1] 13.5% | [2] -26.5% | [3] -1.3% | [4] 10.2% | [5] 28% | [6] 10.7%
